Experimental data: the supplement of paper PMC9492666
Structures can show the parent of a compound that is named as a salt.

Assays:
Settings in all cases: 72 h
HCC1937 [1] = assay: relative cell viability, compound alone, vs DMSO (fraction of DMSO control); higher = less growth inhibition
MDA-MB-231 [2] = assay: as above
HCC1937 [3] = assay: relative cell viability, compound + RSL3, vs DMSO (fraction of DMSO control); higher = less growth inhibition
MDA-MB-231 [4] = assay: as above
HCC1937 [5] = assay: relative cell viability, compound + erastin, vs DMSO (fraction of DMSO control); higher = less growth inhibition
MDA-MB-231 [6] = assay: as above
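For relative cell viability, compound + RSL3, vs DMSO in this document: breast cancer cell viability read out with the CCK-8 kit after co-treatment of each compound with the ferroptosis inducer RSL3.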
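For relative cell viability, compound + erastin, vs DMSO in this document: viability read by CCK-8 kit in 96-well plates, part of a combination screen pairing lipid-metabolism-targeting compounds with erastin.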
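For relative cell viability, compound alone, vs DMSO in this document: viability read out with the CCK-8 kit in 96-well plates, screening a set of 303 compounds acting on lipid metabolism targets.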

For `O=C(Oc1ccc([N+](=O)[O-])cc1)N1CCN(Cc2cccc(Oc3ccccc3)c2)CC1`, the relative cell viability (HCC1937 [1]) was 0.79 and the relative cell viability (MDA-MB-231 [2]) was 0.782.

`CCc1c(C(=O)C(N)=O)c2c(OCC(=O)O)cccc2n1Cc1ccccc1` [Varespladib] + COC(=O)c1ccc([C@H]2c3[nH]c4ccccc4c3C[C@H](C(=O)OC)N2C(=O)CCl)cc1 [RSL3] was tested, and the relative cell viability (HCC1937 [3]) was 0.449 and the relative cell viability (MDA-MB-231 [4]) was 0.574.

For `CC(C)=CCC[C@](C)(O)[C@H]1CC[C@]2(C)[C@@H]1[C@H](O)C[C@@H]1[C@@]3(C)CC[C@H](O)C(C)(C)[C@@H]3[C@@H](O)C[C@]12C` [(20S)-Protopanaxatriol] + CCOc1ccccc1-n1c(C(C)N2CCN(C(=O)COc3ccc(Cl)cc3)CC2)nc2ccccc2c1=O [erastin], the relative cell viability (HCC1937 [5]) was 0.772 and the relative cell viability (MDA-MB-231 [6]) was 0.397.

With `O=C1C=CC[C@@H]2[C@H]3CCCN4CCC[C@@H](CN12)[C@@H]34` [Sophocarpine] the relative cell viability (HCC1937 [1]) was 0.762 and the relative cell viability (MDA-MB-231 [2]) was 0.906.

`CCc1c(C(=O)C(N)=O)c2c(OCC(=O)O)cccc2n1Cc1ccccc1` [Varespladib] showed a relative cell viability (HCC1937 [1]) of 0.797 and a relative cell viability (MDA-MB-231 [2]) of 0.842.

`C[C@]12CC[C@@H](O)C[C@@H]1CC[C@@H]1[C@@H]2CC[C@]2(C)C(=O)CC[C@@H]12` [Androsterone] + COC(=O)c1ccc([C@H]2c3[nH]c4ccccc4c3C[C@H](C(=O)OC)N2C(=O)CCl)cc1 [RSL3] was tested, and the relative cell viability (HCC1937 [3]) was 0.919 and the relative cell viability (MDA-MB-231 [4]) was 0.658.

`CCOC(=O)N1c2ccc(C(F)(F)F)cc2[C@@H](N(Cc2cc(C(F)(F)F)cc(C(F)(F)F)c2)C(=O)OC)C[C@H]1CC` [Torcetrapib] + CCOc1ccccc1-n1c(C(C)N2CCN(C(=O)COc3ccc(Cl)cc3)CC2)nc2ccccc2c1=O [erastin] gave a relative cell viability (HCC1937 [5]) of 0.66 and a relative cell viability (MDA-MB-231 [6]) of 0.823.

`C[C@@H]1C(=O)O[C@H]2[C@H](O)[C@@]34O[C@@H]5OC(=O)[C@H](O)[C@@]56[C@H](C(C)(C)C)[C@H](O)C(OC3=O)[C@]64[C@@]12O` (stereo partly drawn) [Ginkgolide C] was tested, and the relative cell viability (HCC1937 [1]) was 1.15 and the relative cell viability (MDA-MB-231 [2]) was 1.08.

`C[C@]12CC[C@@H](O)C[C@@H]1CC[C@@H]1[C@@H]2CC[C@]2(C)C(=O)CC[C@@H]12` [Androsterone] showed a relative cell viability (HCC1937 [1]) of 1.33 and a relative cell viability (MDA-MB-231 [2]) of 1.08.

`O=C(CBr)c1ccc(O)cc1` [PTP Inhibitor I] was tested, and the relative cell viability (HCC1937 [1]) was 1.17 and the relative cell viability (MDA-MB-231 [2]) was 0.937.

Work on `O=C(NCCN1CCC2(CC1)C(=O)NCN2c1ccccc1)c1ccc2ccccc2c1` + COC(=O)c1ccc([C@H]2c3[nH]c4ccccc4c3C[C@H](C(=O)OC)N2C(=O)CCl)cc1 [RSL3] yielded a relative cell viability (HCC1937 [3]) of 0.229 and a relative cell viability (MDA-MB-231 [4]) of 0.51.

Work on `NNC(=O)c1nn(Cc2ccc(Cl)cc2Cl)c2ccccc12` [Adjudin] yielded a relative cell viability (HCC1937 [1]) of 0.767 and a relative cell viability (MDA-MB-231 [2]) of 0.757.

Work on `COc1ccc(CN2CCNCC2)c(OC)c1OC` [Trimetazidine dihydrochloride] yielded a relative cell viability (HCC1937 [1]) of 1.09 and a relative cell viability (MDA-MB-231 [2]) of 0.823.

In the case of `CC(C)=CCC[C@](C)(O)[C@H]1CC[C@]2(C)[C@@H]1[C@H](O)C[C@@H]1[C@@]3(C)CC[C@H](O)C(C)(C)[C@@H]3[C@@H](O[C@@H]3O[C@H](CO)[C@@H](O)[C@H](O)[C@H]3O)C[C@]12C` [Ginsenoside Rh1], the relative cell viability (HCC1937 [1]) was 1.09 and the relative cell viability (MDA-MB-231 [2]) was 1.03.

With `C[C@H](CCOc1cccc(CC(=O)O)c1)N(Cc1cccc(C(F)(F)F)c1Cl)CC(c1ccccc1)c1ccccc1` + CCOc1ccccc1-n1c(C(C)N2CCN(C(=O)COc3ccc(Cl)cc3)CC2)nc2ccccc2c1=O [erastin] the relative cell viability (HCC1937 [5]) was 0.602 and the relative cell viability (MDA-MB-231 [6]) was 0.384.

`NNC(=O)c1nn(Cc2ccc(Cl)cc2Cl)c2ccccc12` [Adjudin] + COC(=O)c1ccc([C@H]2c3[nH]c4ccccc4c3C[C@H](C(=O)OC)N2C(=O)CCl)cc1 [RSL3] showed a relative cell viability (HCC1937 [3]) of 0.557 and a relative cell viability (MDA-MB-231 [4]) of 0.45.

`O=C1C=CC[C@@H]2[C@H]3CCCN4CCC[C@@H](CN12)[C@@H]34` [Sophocarpine] + COC(=O)c1ccc([C@H]2c3[nH]c4ccccc4c3C[C@H](C(=O)OC)N2C(=O)CCl)cc1 [RSL3] was tested, and the relative cell viability (HCC1937 [3]) was 0.621 and the relative cell viability (MDA-MB-231 [4]) was 0.502.

`O=C(CBr)c1ccc(O)cc1` [PTP Inhibitor I] + COC(=O)c1ccc([C@H]2c3[nH]c4ccccc4c3C[C@H](C(=O)OC)N2C(=O)CCl)cc1 [RSL3] was tested, and the relative cell viability (HCC1937 [3]) was 0.674 and the relative cell viability (MDA-MB-231 [4]) was 0.577.

In the case of `CC(C)=CCC[C@](C)(O)[C@H]1CC[C@]2(C)[C@@H]1[C@H](O)C[C@@H]1[C@@]3(C)CC[C@H](O)C(C)(C)[C@@H]3[C@@H](O[C@@H]3O[C@H](CO)[C@@H](O)[C@H](O)[C@H]3O)C[C@]12C` [Ginsenoside Rh1] + COC(=O)c1ccc([C@H]2c3[nH]c4ccccc4c3C[C@H](C(=O)OC)N2C(=O)CCl)cc1 [RSL3], the relative cell viability (HCC1937 [3]) was 0.654 and the relative cell viability (MDA-MB-231 [4]) was 0.679.
